Shown is part of a subset that was picked to be rich in hits.
Cycloheximide cs = counter-screen hit for Shiga toxin inhibitors, cycloheximide. cell reporter, cycloheximide protein synthesis inhibition counterscreen. actives 12% (n = 300,000). AID 2314. max response, %; in the data active means max response mostly above about 13%, no sharp cut-off; inactive means mostly below about 14%; further: read at 38.3 µM for the half of the compounds with a filed dose
Marburg entry inh = inhibitors of Marburg virus binding or cell entry; Marburg virus pseudotyped entry inhibition, cell reporter; Potency, µM (series often up to 37.8 µM), usual class: inhibitors; actives 1.8% (n = 300,000); calls by dose curve; tested in HEK293 cells
Lassa entry inh = blocks Lassa virus binding to or entry into cells; Lassa virus pseudotype entry inhibition, cell reporter; Potency, µM (series often up to 37.9 µM), actives largely listed as inhibitors; actives 1.2% (n = 300,000); calls by dose curve; tested in HEK293 cells; further: nearly all actives have a fitted effect of over 50% in size
Shiga toxin inh = blocks Shiga toxin action in Vero cells; Vero cells, Shiga toxin protein synthesis inhibition reporter; actives 9.2% (n = 290,000); inhibition, % at 38.7 µM; AID 2315; in the data active means inhibition mostly above about 28%, no sharp cut-off; inactive means mostly below about 43%
AMA1 RON2 block = inhibitors of Plasmodium falciparum AMA1-RON2 interaction; AlphaScreen AMA1-biotinylated RON2 peptide binding; Potency, µM (doses to about 58.2 µM), most hits filed as inhibitors; actives 0.2% (n = 360,000); active means well fitted inhibition curve with a large enough effect; inconclusive means small, poorly fitted or top-dose-only effect; inactive means no such curve, though single readings can be large or run the other way; further: nearly all actives have a fitted effect of over 45% in size
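AMA1 (3D7) with his tag at 25 nM final met compounds first, then biotinylated RON2 peptide at 25 nM; detection used donor plus acceptor beads, 10 µg/mL apiece, read by AlphaScreen after 30 min at room temperature.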
Hits are given with their value; – = inactive; ? = inconclusive; · = not tested or not shown; [ ] = remark or other dose.

SMILES	Cycloheximide cs	Marburg entry inh	Lassa entry inh	Shiga toxin inh	AMA1 RON2 block
CCCn1nc(C(=O)N2CCN(S(=O)(=O)c3ccc(C)c(C)c3)CC2)c2ccccc2c1=O	·	·	·	·	–
O=Cc1c(NCc2ccco2)nc2ccccn2c1=O	16.4	–	–	–	–
c1ccc(-n2ncc3c2ncn2nnnc32)cc1	–	–	–	–	–
CC1CN(Cc2csc(-c3ccc(Cl)cc3)n2)CC(C)O1 (stereo not given)	–	?	–	116.8	–
Cc1ncc(CO)c(/C=N/NC(=S)Nc2ccc(F)cc2)c1O	–	14.1µM	?	–	–[11.6 µM]
CCOC(=O)c1c(C)[nH]c(C)c1S(=O)(=O)N1CCCC(C(=O)N2CCN(c3ccccc3F)CC2)C1 (stereo not given)	·	·	–	·	·
Cc1ccc2c(c1)c1c(c(=O)n(-c3ccccc3)c(=O)n1CC(=O)NCCC1=CCCCC1)n2C	·	·	–	·	·
O=C(Nc1cccc([N+](=O)[O-])c1)Nc1cccc([N+](=O)[O-])c1	–	?	?	–	–
COc1ccc(C(=O)Nc2ccc3nc(C)c(C)nc3c2)cc1	39.0	·	·	129.3	–
O=C(CSc1ncnc2ccccc12)Nc1ccc2c(c1)OCO2	–	–	·	–	–
COc1cc(/C=C/C(C)=NNc2ccccc2)ccc1O	·	?	–	·	–
CCN1C[C@@H]2[C@@H]3C(=O)N(C)C(=O)[C@@H]3[C@](CC)(C1=O)N2C(=O)c1ccc(Cl)cc1	·	·	·	·	–
Cc1cccc(NC(=O)CCn2ccnc2C)c1	21.4	–	–	50.2	–
CCCN1CCC(=NNc2ccc(C(=O)O)cc2)CC1	30	?	–	40	–
COc1cccc(-c2nn(-c3ccccc3)cc2CO)c1	33	?	–	60	–
CSc1ccccc1OCc1cc(C(=O)N(C)Cc2cnccn2)no1	52	?	–	110	–
Cc1ccc2nc(-c3cc(NC(=O)c4ccc5c(c4)OCCO5)ccc3Cl)oc2c1	·	–	–	·	·
CCCc1cc(C(=O)Nc2sc(C)c(CC)c2C#N)no1	12.6	·	·	–	–
Cc1nc2cc(NC(=O)Nc3ccccc3Cl)ccc2n1C	13	?	?	28	–
CCCNc1ncc2c(=O)[nH][nH]c(=O)c2n1	·	–	–	·	?
CC(C)(C)OC(=O)N1CCC(C(=O)NCC2CCCO2)CC1 (stereo not given)	–	–	–	–	–
[O-][n+]1ccccc1SCc1ccccc1	·	·	·	·	–
O=C(CCl)NC(Cc1ccccc1)C(=O)OCC(=O)c1ccc(-c2ccccc2)cc1 (stereo not given)	·	–	–	·	–
CCCCc1ccc(S(=O)(=O)NC(=O)C2(C)CCN2C(=O)C/C=C/c2ccccc2)cc1 (stereo not given)	·	·	·	·	–
O=C(c1cc(-c2cccs2)nc2ccccc12)N1CCN(c2ccccc2O)CC1	19	?	?	–	–
SMILES	Cycloheximide cs	Marburg entry inh	Lassa entry inh	Shiga toxin inh	AMA1 RON2 block
CC(C)(C)OC(=O)N/N=C/c1c[nH]c2ccccc12	56	–	–	73	–
O=C1C(=O)N(Cc2cccnc2)C(c2ccccn2)/C1=C(/O)c1ccc(Br)cc1 (stereo not given)	–	–	–	–	–
COc1ccc(NC(=O)c2ccc(COCC(F)(F)F)cc2)cc1OC	–	?	–	–	–
CCc1ccc(NCc2nc(-c3ccccc3)no2)cc1	31	?	–	47	–
COc1ccc(C)c2sc(NC(=O)C3=COCCO3)nc12	12.4	·	·	27.2	·
O=C(NCc1ccco1)c1ccc(=O)[nH]n1	–	–	–	–	–
COc1ccc(/C(O)=C2/C(=O)C(=O)N(Cc3cccnc3)C2c2ccccn2)cc1 (stereo not given)	24	–	–	61	–
CC1CCc2c(sc(NC(=O)COC(=O)C3CCCO3)c2C#N)C1 (stereo not given)	–	·	·	–	–
COC(=O)C1=C(C)N(Cc2ccccc2)C(=NCCc2ccc(O)cc2)NC1c1ccc(Br)cc1 (stereo not given)	·	–	·	·	·
N#Cc1nc(-c2cccc3ccccc23)oc1N1CCCCC1	22.4	?	–	–	–
Cc1cc(CC(C)C)n(-c2nc3ccccc3c(=O)n2OCc2ccccc2)n1	31.0	–	–	–	–
CCCc1cc(C(=O)NCc2ccccc2)no1	26.6	·	·	58.8	–
Cc1ccc2nc(SCC(=O)N3CCN(C(=O)c4ccco4)CC3)[nH]c2c1	–	–	–	–	–
O=[N+]([O-])c1ccc(NN=C2CCCCC2)c([N+](=O)[O-])c1	·	–	–	·	–
COc1ccc(OC)c(N(CC(=O)N2CCCC2)S(C)(=O)=O)c1	–	·	·	–	–
CCCc1cc(=O)[nH]c2nnc(SCC(=O)Nc3ccc(OC)cc3)n12	·	·	–	·	·
COc1ccc2c(c1)C(C)=CC(C)(C)N2S(=O)(=O)c1ccc(C)cc1	–	?	?	–	–
O=C1CC(/C=C/c2cccnc2)=Nc2ccccc2N1	17	?	?	–	–
O=C(Nc1ccc(N2CCCC2)c(Cl)c1)c1ccc([N+](=O)[O-])cc1	–	–	–	–	–
N#CC(=C1CCCC1)c1nc(-c2cc3ccccc3oc2=O)cs1	32.3	?	?	50.7	–
O=C(NCc1ccccc1Cl)c1ccc2sc([C@@H]3O[C@H](CO)[C@H](O)[C@H](O)[C@H]3O)nc2c1	·	·	·	·	–
CS(=O)(=O)NN1C(=O)c2ccccc2NC1c1ccccc1 (stereo not given)	25	?	–	34	–
CC(C)(C)OC(=O)CNC(=O)c1[nH]cnc1C(=O)NCC(=O)OCc1ccccc1	10	·	·	–	–
Cc1ccc(NC(=S)N2CCCC2)cc1Cl	–	–	?	–	–
O=C(NCCN1C(=O)S/C(=C\c2cccs2)C1=O)[C@H](Cc1ccccc1)N1C(=O)c2ccccc2C1=O	–	–	–	–	·
SMILES	Cycloheximide cs	Marburg entry inh	Lassa entry inh	Shiga toxin inh	AMA1 RON2 block
CCc1ccc(NC(=O)c2cc(CN3CCOCC3)on2)cc1	·	·	–	·	·
COc1ccc(-c2nnn(Cc3ccccc3)n2)cc1	44.1	–	?	86.4	–
O=C(Nc1ccc(S(=O)(=O)N2CCc3ccccc32)cc1)c1ccc2c(c1)OCO2	31	–	–	36	–
Cc1cc(NC(=O)c2c(F)cccc2Cl)no1	12.9	–	–	55.9	–
O=C(Nc1c(-c2ccccc2)nc2ccccn12)c1ccccc1	–	–	–	–	–
c1ccc(CCNc2nc(-c3cccnc3)cs2)cc1	62	–	–	40	–
C#CCCCO/N=C1\C[C@@H](O)[C@@H](O)[C@@H]2[C@@H]3C(=O)N(C[C@@H]4CCCO4)C(=O)[C@@H]3CC[C@H]12	·	–	·	·	·
O=C(O)C1CCCN1C(=O)NC1CCCCC1 (stereo not given)	–	·	·	–	–
COc1ccc(C(=O)N(Cc2cc(OC)c(OC)c(OC)c2)C2CCS(=O)(=O)C2)cc1Cl (stereo not given)	·	–	–	·	·
Cc1ccc(NC(=O)Cn2cc(C(=O)c3cccs3)c3ccccc32)cc1C	·	11µM	?	·	·
CCCCCCOC(=O)CC1CC(C(C)=O)C1(C)C (stereo not given)	·	–	–	·	–
Cc1[nH]c2ccc(-c3nnc(SCC(=O)c4ccccc4F)o3)cc2c1C	–	?	8.9µM	–	–

Screening data deposited in PubChem by National Center for Advancing Translational Sciences (NCATS).
